A short description of the assay: small-molecule microarray binders of probe aEGFR, primary screen, biochemical, biotinylated probe, 635/667 nm fluorescence (AID 1097).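 Further: probe is a biotinylated anti-EGFR antibody binding compounds printed on slides; score combines fluorescence near 667 nm and signal to noise of each spot.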 The following applies: higher = more signal.
Molecule `Cc1ccc(S[C@]2(C(=O)NCc3ccccc3)CC(=O)N(Cc3ccccc3C(F)(F)F)[C@@H]2c2ccc(CO)cc2)cc1` showed a composite z-score of -0.272.
Consider `COCCOC(=O)N1C(=O)[C@@]2(c3cc(C#CCCO)ccc31)[C@H](C(N)=O)[C@H]1C(=O)O[C@H](c3ccccc3)[C@H](c3ccccc3)N1[C@@H]2c1ccccc1OCCO`, for which the composite z-score was found to be 0.105.
The molecule `CC(C)=C1C(=O)C(c2ccccc2)=C2CN3C(=O)N(CCc4ccccc4)C(=O)[C@]3(C)[C@H]21` gave a composite z-score of -0.0251.
The same measure for `CC(C)(C)OC(=O)CC[C@@]1(C(=O)NCCN2CCOCC2)N=C(c2ccc(OCCCO)cc2)O[C@@H]1c1ccccc1CN=[N+]=[N-]`: -0.0479.

These data come from PubChem BioAssay.
